Abs 340nm: compounds absorbing at 340 nm. compound absorbance at 340 nm, fold over control. fold change at 10 µM. 65,000 tested, under 10 active. AID 708;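 active = at 10 µM dose, initial 340 nm absorbance at least 2 fold that of control wells; inactive = change under 2 fold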;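 note: initial absorbance extrapolated from kinetic A340 decline of NADH oxidation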
DPM-DC inhibit: S. pneumoniae DPM-DC inhibition | purified DPM-DC, PK/LDH coupled NADH fluorescence | calls only at 10 µM | actives 0.49% (n = 65,000);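 active = the 320 compounds with the highest percent inhibition in the single-dose primary screen, excluding strongly autofluorescent ones, cut at about 32% in these data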;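 note: kinetic rate of NADH fluorescence loss reporting ADP formed by the decarboxylase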
PMK inhibit: S. pneumoniae PMK inhibition. purified PMK, PK/LDH-coupled NADH absorbance 340 nm. inhibition, % at 10 µM. actives 0.49% (n = 65,000);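 active = top-ranked compounds by inhibition in the single 10 µM screen, taking a fixed number of the strongest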;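 note: 0% = full reaction with DMSO carrier and 100% = background rate without enzyme reaction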
NADH coupling: blocks coupling enzymes of NAD/NADH assays | coupled PK/LDH NADH assays, four targets | IC50, µM (doses to about 10 µM), without a hit: top-dose inhibition | actives 0.02% (n = 65,000) | AID 774;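 active = single-dose screening hits from any of four coupled enzyme assays that gave an IC50 when retested across doses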;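 note: the DPM-DC format reads NADH fluorescence rather than 340 nm absorbance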
MK inhibit: blocks S. pneumoniae mevalonate kinase; purified MK, PK/LDH-coupled NADH absorbance 340 nm; actives 0.48% (n = 65,000); inhibition, % at 10 µM;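 active = ranked among the strongest by inhibition in the single 10 µM screen, a fixed top-ranked set picked for dose follow-up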
Fluor 339 460: intrinsic fluorescence of library compounds, ex339/em460 – biochemical, MLSMR library, data from DPM-DC assay, artefact control, profiling panel; compound autofluorescence, ex339/em460 nm, NADH buffer; hits give high values; 1 = no-compound wells, NADH background; fluorescence fold increase at 10 µM; actives 5.5% (n = 65,000); AID 709;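 active = at 10 µM, mean starting fluorescence two-fold or more over control wells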;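 note: signal is the first read of a kinetic run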
* marks the source's active call; other numbers are inactive results; i = inactive; · = not tested or not shown; + = active, no number. Only some compounds are listed: those with a hit (about 6.5% of all), similar ones and a draw of the others.

SMILES	Abs 340nm	DPM-DC inhibit	PMK inhibit	NADH coupling	MK inhibit	Fluor 339 460
CCOC(=O)c1cc2nc(Nc3ccc(OC)cc3)sc2s1	1.1	+	5	15%	0	2
O=C(CN1CCCCCC1)NCCc1ccc(F)cc1	1	i	8	14%	33	1.1
CCOc1cc(CN2CCN(C(=O)c3ccco3)CC2)ccc1OC	1.1	i	0	7%	51*	1
CCc1nnc2sc(-c3ccc(NC(=O)CSc4ccc(Cl)cc4)cc3)nn12	1.1	+	7	17%	10	3*
Cc1cc(OCc2nn[nH]n2)c2c(-c3ccccc3)cc(=O)oc2c1	1.1	i	0	2%	5	2*
COCc1cc(C)n(CC(=O)Nc2ccccc2C(=O)OC)c(=O)c1C#N	1.1	i	11	12%	4	2.8*
CCOC(=O)C1C(=O)NC(N2CCCCC2)=NC1c1ccco1 (stereo unspecified)	1	i	4	3%	6	1.1
O=C(NCCN1CCN(c2ccccc2F)CC1)c1cccn2c(=O)c3ccccc3nc12	0.99	i	18	12%	2	3.1*
O=C(NC1CCCCC1)c1cnn2c(C(F)(F)F)cc(-c3ccco3)nc12	1.1	i	14	12%	0	2.5*
Cc1cccn2c(=O)c3cc(C(=O)N4CCCc5ccccc54)n(C)c3nc12	1	i	12	2%	2	1.3
c1csc(-c2cnc3n2CCCC3)c1	1.1	i	0	2%	6	1.1
NC(=O)C1CC(=O)N(Cc2ccc3c(c2)OCO3)C(=Nc2ccccc2)S1 (stereo unspecified)	1.1	i	18	6%	0	1.1
CC(C)CN(CC(C)C)S(=O)(=O)N1CCC(C(=O)NC2CCCCCCC2)CC1	0.99	i	30*	10%	1	1
Cc1cc(N2CCN(c3ccccc3F)CC2)nc2cc(O)ccc12	1.1	i	7	5%	7	3.1*
COc1ccc(Cn2c3nc4ccccc4nc3c3c(=O)n(Cc4ccco4)cnc32)cc1	1.1	i	0	5%	8	1.8
Cc1ccc(CN2CC34C=CC(O3)C(C(=O)NCc3ccc5c(c3)OCO5)C4C2=O)cc1 (stereo unspecified)	1.1	i	0	3%	9	1.1
c1cn(CC2(Cn3ccnc3)COC2)cn1	0.99	i	8	4%	7	1
O=P(O)(CN1CCCCC1)C1CCCCC1O (stereo unspecified)	1	i	3	10%	2	0.65
CN1CCN(Cc2c(O)c(Cl)cc3c(-c4ccccc4)cc(=O)oc23)CC1	1.1	i	0	6%	10	1.6
c1ccc(-c2cnc(-c3cccnc3)o2)cc1	1.1	·	8	6%	3	2.1*
Cc1cc2nnc(SCC(=O)NCc3ccco3)n2c2ccccc12	0.99	i	15	6%	4	1.1
O=c1oc2ccc(Br)cc2cc1-c1nc2ccccc2o1	1	i	6	10%	9	2.3*
CC1CCN(CC(=O)N2c3ccccc3CCc3ccccc32)CC1	1	i	1	0%	0	1.1
Cc1cccn2c(=O)c3cc(C(=O)NCC4CCCO4)n(C)c3nc12 (stereo unspecified)	1.1	·	11	9%	7	5*
CCOC(=O)c1c(C)n(C)c2ccc(OC)c(NS(=O)(=O)c3ccc(Cl)s3)c12	1.1	i	78*	27%	3	1.1
SMILES	Abs 340nm	DPM-DC inhibit	PMK inhibit	NADH coupling	MK inhibit	Fluor 339 460
COC(=O)Cc1ccc2c3ccccc3n(C)c2c1	1.1	i	0	4%	8	1.2
COCCN(CCOC)c1cc(C)c(C#N)c2nc3ccccc3n12	1.1	·	13	10%	6	3.8*
CCCn1c(=O)[nH]c(=O)c2c1nc(-c1ccc3c(c1)OCCO3)n2CCN1CCOCC1	1	i	18	6%	0	1.3
Cc1cc(N2CCOCC2)nc2cc(O)ccc12	1.1	·	3	4%	5	2.2*
Cc1ccc(/C=C/C2=Cc3c(sc(NC(=O)CSc4n[nH]c(N)n4)c3C#N)C(C)(C)C2)o1	1.1	i	12	9%	10	1.3
CCOc1cc2[nH]c(=O)n(CC3CCC(C(=O)NCCCOC)CC3)c(=O)c2cc1OCC (stereo unspecified)	1	i	0	0%	0	2.1*
Cc1nn2c(N3CCN(c4ccccn4)CC3)cc(C(C)C)nc2c1-c1ccccc1	1	i	4	9%	5	3.1*
Cc1noc(C)c1CSc1nnc(-c2ccccc2F)n1CCc1ccccc1	0.99	i	14	6%	3	1
Cc1ccc2[nH]c3c(c2c1)CCC3=O	1	·	9	8%	7	3.7*
N#Cc1nc(-c2ccc(F)cc2)oc1N1CCCC1	1.1	·	12	7%	2	2.4*
CCCc1cc(=O)oc2c(CN3CCN(C)CC3)c(O)c(Cl)cc12	1.1	·	1	6%	10	2.3*
COc1ccccc1NC(=O)CC1Nc2ccccc2NC1=O (stereo unspecified)	1.1	i	6	10%	11	1.4
CC(=O)Oc1cc2oc(=O)cc(C)c2cc1OC(C)=O	1.1	·	7	9%	11	2.2*
C=CCOc1ccccc1C1C2=C(CC(C)(C)CC2=O)Nc2c1c(=O)n(C)c(=O)n2C (stereo unspecified)	1	·	9	8%	6	3.6*
CCCCCn1c(Sc2nc3ccccc3s2)nc2c1c(=O)[nH]c(=O)n2C	1	i	9	6%	9	1.1
Nc1c(C(=O)CCC(=O)O)oc2ccc(Cl)cc12	1.1	i	12	8%	0	1.6
COc1ccc(NC(=O)COc2ccccc2)c(OC)c1	0.98	i	4	2%	10	1
Cc1cc(N2CCN(C)CC2)nc2ccc(NC(=O)c3ccc4c(c3)OCO4)cc12	1.1	i	0	4%	9	1.1
O=C(COC(=O)c1cccc(NC(=O)c2ccco2)c1)c1ccc(Br)cc1	1	i	0	0%	0	1.1
COC(=O)c1ccc(-c2nc(O)c3cnccn23)cc1	1.1	i	8	3%	0	1.1
Cc1cc(N2CCOCC2)nc2ccc(NC(=O)CCC(=O)N3CCC(C)CC3)cc12	1	·	10	7%	4	4.8*
CCCC(=O)Nc1c(C)nn(C(=O)CCC)c1C	1	i	0	6%	14	0.9
COC(=O)c1c(NC(=O)c2c(C)noc2C)sc2c1CCCCCC2	1.1	·	4	4%	4	3.4*
C/C=C/Cn1c(N(C)Cc2ccccc2)nc2c1c(=O)[nH]c(=O)n2C	1.1	+	11	16%	0	0.54
C=CCNc1nc(N2CCOCC2)c(C#N)c2c1CN(C)CC2	1.1	i	4	9%	11	1.3

Assay outcomes from PubChem BioAssay.
